High-throughput results deposited in PubChem by several laboratories.
Only some compounds are listed: those with a hit (about 1.8% of all), similar ones and a draw of the others.
SSB-PriA inh = blocks PriA binding to SSB C-terminal tail. AlphaScreen SSBct-PriA binding, biotinylated peptide. inhibition, % at 33 µM. actives 0.6% (n = 430,000); in the data active = inhibition mostly above about 37%, no sharp cut-off; inactive = mostly below about 20%;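 note: plate controls were negative control peptide for no effect and reference peptide for full effect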
PrPC TRFRET = reduces human prion protein on the cell surface | P04156 | cell surface PrPC, TR-FRET read-out | inhibition, % at 13.8 µM | actives 0.43% (n = 370,000); in the data active = inhibition above about 24%; note: 0% = median of the test wells and 100% = reference compound wells
MazF activator = increases E. coli MazEF RNase cleavage of RNA | P0AE70 | FAM/BHQ RNA-DNA oligo cleavage fluorescence, 5 h | activation, % at 20 µM | actives 0.32% (n = 350,000) | AID 504720; in the data active = activation above about 50%
Target sequence (P0AE70 whole entry, looked up): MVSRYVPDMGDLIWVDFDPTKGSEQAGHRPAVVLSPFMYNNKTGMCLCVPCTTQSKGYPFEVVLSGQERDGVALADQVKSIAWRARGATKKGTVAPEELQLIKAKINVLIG
PrP UTR inh = inhibition of PrP 5' UTR reporter expression. actives 0.35% (n = 340,000). inhibition, % (concentration not given with the values). cell-based PrP 5' UTR mRNA reporter, plate reader; in the data active = inhibition above about 52%; note: 0 = median of the neutral control wells
PfHsp40 yeast = compounds rescuing yeast from Plasmodium falciparum HSP40 toxicity | actives 0.68% (n = 340,000) | AID 504582 | growth rescue, % at 12.5 µM | S. cerevisiae expressing PfHsp40, growth rescue, ATP luminescence; in the data active = growth rescue above about 28%, passing the limit was not always enough;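 note: yeast W303a lacking pdr1 and pdr3 grown in galactose medium; growth measured after three days at 30 °C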
Numbers without * were called inactive.

COc1ccc(N/N=C(\C#N)C(=N)SCc2ccccc2)cc1 was read as PrPC TRFRET 4, MazF activator 7, PrP UTR inh -14 and PfHsp40 yeast 209*.
Screening CC(C)CN(C1CCS(=O)(=O)C1)S(=O)(=O)c1ccc(Cl)c([N+](=O)[O-])c1 (stereo not given) returned SSB-PriA inh 41*.
For O=C(CCSc1nnc(-c2ccncc2)o1)Nc1ccc(Cl)cc1 the results were SSB-PriA inh -9, PrPC TRFRET 13, MazF activator 2, PrP UTR inh -13 and PfHsp40 yeast 197*.
For CCN(CC)c1ccc(C=NNc2ccc([N+](=O)[O-])cn2)cc1 the results were SSB-PriA inh 0, PrPC TRFRET -3, MazF activator 76*, PrP UTR inh -109 and PfHsp40 yeast -1.
`Cc1cc(C)c(S(=O)(=O)N2CCC(C(=O)NCc3ccc(Cl)cc3Cl)CC2)c(C)c1` gave SSB-PriA inh -14, PrPC TRFRET -3, MazF activator 8, PrP UTR inh -8 and PfHsp40 yeast 38*.
`O=C(NCc1ccc(F)cc1)c1cnn2ccccc12` gave SSB-PriA inh 104*, PrPC TRFRET -7, MazF activator -3, PrP UTR inh -93 and PfHsp40 yeast 0.
For COc1cc2c(cc1OC)C(=Cc1ccc(N(C)C)cc1)C=C2 the results were SSB-PriA inh 40, PrPC TRFRET 2, MazF activator 12, PrP UTR inh -36 and PfHsp40 yeast 0.
For Cc1c(C(=O)N(Cc2ccccc2)C(C)C)cnn1-c1ccccc1 the results were SSB-PriA inh -1, PrPC TRFRET 5, MazF activator -1, PrP UTR inh -29 and PfHsp40 yeast 1.
For Cc1ccc(-n2ccnc2N2CCN(C(=O)c3c(F)cccc3F)CC2)cc1 the results were SSB-PriA inh 78*.
For COc1cc2c(c3ccccc13)CCCC2=O the results were SSB-PriA inh -9, PrPC TRFRET 0, MazF activator 3, PrP UTR inh -16 and PfHsp40 yeast 0.
For COc1ccc(Nc2c([N+](=O)[O-])ccc3c2=NC2(CCCCC2)N=3)cc1 the results were SSB-PriA inh 76*, PrPC TRFRET -9, MazF activator 6, PrP UTR inh -10 and PfHsp40 yeast -1.
For CCOc1ccc(NC(=O)CN(C)C(=O)c2ccc(OCc3ccccc3)c(OC)c2)cc1OCC the results were SSB-PriA inh 42*, PrPC TRFRET 8, MazF activator -5, PrP UTR inh -25 and PfHsp40 yeast 0.
Screening COc1cc(C(=O)Nc2ccc3c(c2)OCCO3)ccc1OC(F)F returned SSB-PriA inh -2, PrPC TRFRET 7, MazF activator 1, PrP UTR inh -72 and PfHsp40 yeast 1.
For C/C=C/c1ccc(O)c(OC)c1 the results were SSB-PriA inh -20, PrPC TRFRET 4, MazF activator 6, PrP UTR inh -9 and PfHsp40 yeast -2.
`CCSc1cccc(C(=O)Nc2ccc(OC)cc2[N+](=O)[O-])c1` gave SSB-PriA inh 51*.
Screening Cc1ccc(O)c(NC(=O)C2CC(c3c(F)cccc3Cl)=NO2)c1 (stereo not given) returned SSB-PriA inh -10, PrPC TRFRET -3, MazF activator 6, PrP UTR inh -48 and PfHsp40 yeast 36*.
COC(=O)C1=C(CS(=O)(=O)c2ccc(Cl)s2)NC(=O)NC1c1ccc(O)cc1 (stereo not given) was read as SSB-PriA inh 12.
`O=C(CSC1CCCC1)N1CCCSCC1CN1CCOCC1` (stereo not given) gave SSB-PriA inh 16.
Screening Oc1c(Cl)cc(Cl)c2c1NCCC2 returned SSB-PriA inh -1, PrPC TRFRET -3, MazF activator 0, PrP UTR inh -15 and PfHsp40 yeast 87*.
`COc1cc(-c2nc3ccc(C)cn3c2Nc2ccc3c(c2)OCCO3)ccc1O` gave SSB-PriA inh 55*, PrPC TRFRET 5, MazF activator -3, PrP UTR inh -10 and PfHsp40 yeast 0.
`Oc1[nH]c2ccc(Br)cc2c1N=Nc1ccc(F)cc1` gave SSB-PriA inh 5, PrPC TRFRET -6, MazF activator 564*, PrP UTR inh -20 and PfHsp40 yeast 1.
For COc1cc(C2NC(=O)NC(c3ccccc3)=C2C(C)=O)ccc1OCC#N (stereo not given) the results were SSB-PriA inh -6, PrPC TRFRET 8, MazF activator -16, PrP UTR inh 0 and PfHsp40 yeast 0.
